Experimental data reported in PubChem BioAssay (EPA / NIEHS).
Some structures have more than one record in an assay (separate samples or runs), and their calls can disagree. Calls of active or inactive are those of the source. Rule for the calls: active = hit-call score of the fitted dose curve at least 0.9, where 1 is the maximum; inactive = score below 0.9.

How the values were obtained:
[1] = read-out: TIMP metallopeptidase inhibitor 2 (TIMP2), TIMP2 (gene 7077); assay: BSK_KF3CT_TIMP2: BioMAP Diversity Plus: KF3CT Assay for TIMP metallopeptidase inhibitor 2 (TIMP2) Biomarker Activity (AID 2283071); details: primary human keratinocytes with fibroblasts; actives raise or lower the signal
Summary of the method: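 Keratinocyte–fibroblast co-culture, 24 h exposure; TIMP-2 ELISA, DMSO-normalised bidirectional fit. Parallel SRB (0.1%, TCA-fixed, 560 nm) total-protein staining gauges cytotoxicity.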

[2] = read-out: C-C motif chemokine 2 (Homo sapiens) (UniProt P13500); assay: BSK_KF3CT_MCP1: BioMAP Diversity Plus: KF3CT Assay for Monocyte Chemoattractant Protein 1 (MCP1/CCL2) Biomarker Activity (AID 2283073); details: primary human keratinocytes with fibroblasts; actives raise or lower the signal
Summary of the method: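 Keratinocytes and foreskin fibroblasts were co-cultured, dosed with chemical, and sampled 24 h later. MCP-1 was quantified by ELISA, and the endpoint was analyzed with bidirectional fitting using DMSO as negative control.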

[3] = read-out: Matrix Metallopeptidase 9 (MMP9), MMP9 (gene 4318); assay: BSK_KF3CT_MMP9: BioMAP Diversity Plus: KF3CT Assay for Matrix Metallopeptidase 9 (MMP9) Biomarker Activity (AID 2283074); details: primary human keratinocytes with fibroblasts; actives raise or lower the signal;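 for AC50: MMP9 protein level quantified by ELISA in the co-culture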
Summary of the method: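 Human keratinocyte and foreskin fibroblast co-culture exposed to chemicals for 24 h; MMP9 biomarker measured by ELISA, bidirectional fitting relative to DMSO; cytotoxicity tracked by SRB total protein staining in parallel cultures.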

[4] = read-out: urokinase plasminogen activator (uPA), PLAU (gene 5328); assay: BSK_KF3CT_uPA: BioMAP Diversity Plus: KF3CT Assay for urokinase plasminogen activator (uPA) Biomarker Activity (AID 2283075); details: primary human keratinocytes with fibroblasts; actives raise or lower the signal
Summary of the method: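 Primary human keratinocyte/foreskin fibroblast co-culture exposed to chemical; uPA measured by ELISA at 24 h. Bidirectional fit versus DMSO, with parallel SRB total-protein staining for cytotoxicity.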

CD40, CD40 (gene 958) [5] = assay: BSK_LPS_CD40: BioMAP Diversity Plus: LPS Assay for CD40 Biomarker Activity (AID 2283076); details: primary human HUVEC with PBMC; actives raise or lower the signal
Summary of the method: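 CD40 signal, measured by ELISA, is fitted in both directions relative to DMSO vehicle. The system is an LPS-driven human vascular primary co-culture of endothelial cells and PBMC, sampled 24 h after compound addition.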

[6] = read-out: E-selectin (Homo sapiens) (UniProt P16581); assay: BSK_LPS_Eselectin: BioMAP Diversity Plus: LPS Assay for Eselectin Biomarker Activity (AID 2283077); details: primary human HUVEC with PBMC; actives raise or lower the signal
Summary of the method: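 Signal of E-selectin, detected by ELISA, served as the endpoint; cells were umbilical vein endothelium with PBMC, read 24 h after treatment. DMSO defined baseline, and both increases and decreases were fitted.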

[7] = read-out: Interleukin-8 (IL8), CXCL8 (gene 3576); assay: BSK_LPS_IL8: BioMAP Diversity Plus: LPS Assay for Interleukin-8 (IL8) Biomarker Activity (AID 2283078); details: primary human HUVEC with PBMC; actives raise or lower the signal
Summary of the method: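 Endothelial cells and PBMC from human donors are co-cultured, treated with chemicals and LPS, then assayed for IL-8 by ELISA after 24 h. Parallel SRB staining (0.1% SRB after 10% TCA fixation, 560 nm) flags cytotoxicity.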

[8] = BSK_LPS_SRB: Viability Assessment in the BioMAP Diversity Plus: LPS Assay (AID 2283079); details: primary human HUVEC with PBMC;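 note: total protein by sulforhodamine B absorbance as a cytotoxicity measure; measured one day after compound addition; fitted in both directions against DMSO so loss or gain of signal counts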
Summary of the method: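 Overt cytotoxicity was gauged by sulforhodamine B total-protein staining in a primary human vascular endothelial and mononuclear cell co-culture 24 h post-dosing. Activity was fitted in both directions relative to DMSO.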

[9] = read-out: Interleukin-1 alpha (IL1a), IL1A (gene 3552); assay: BSK_LPS_IL1a: BioMAP Diversity Plus: LPS Assay for Interleukin-1 alpha (IL1a) Biomarker Activity (AID 2283080); details: primary human HUVEC with PBMC; actives raise or lower the signal
Summary of the method: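 Measured: IL-1 alpha via ELISA at 24 h in LPS-activated human umbilical vein endothelium–PBMC co-culture. Baseline: DMSO, bidirectional fitting.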

[10] = read-out: Monocyte Chemoattractant Protein-1 (MCP1), CCL2 (gene 6347); assay: BSK_LPS_MCP1: BioMAP Diversity Plus: LPS Assay for Monocyte Chemoattractant Protein-1 (MCP1) Biomarker Activity (AID 2283081); details: primary human HUVEC with PBMC; actives raise or lower the signal;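 for AC50: secreted MCP-1 protein quantified by ELISA in culture supernatant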
Summary of the method: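 LPS-stimulated HUVEC/PBMC co-culture; chemical, 24 h; MCP-1 by ELISA; bidirectional fit vs DMSO; cytotoxicity via SRB (0.1% stain, 10% TCA fix, 560 nm) in parallel wells.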

[11] = read-out: Macrophage colony-stimulating factor (MCSF), CSF1 (gene 1435); assay: BSK_LPS_MCSF: BioMAP Diversity Plus: LPS Assay for Macrophage colony-stimulating factor (MCSF) Biomarker Activity (AID 2283083); details: primary human HUVEC with PBMC; actives raise or lower the signal
Summary of the method: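 Compound is added to a human vascular primary co-culture of umbilical vein endothelium and blood mononuclear cells. After 24 h, M-CSF is quantified by ELISA. Signal changes are fitted in both directions against DMSO.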

[12] = read-out: Tissue Factor, F3 (gene 2152); assay: BSK_LPS_TissueFactor: BioMAP Diversity Plus: LPS Assay for Tissue Factor Biomarker Activity (AID 2283084); details: primary human HUVEC with PBMC; actives raise or lower the signal
Summary of the method: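 In this co-culture system of umbilical vein endothelium with PBMC, stimulated with LPS, cell-surface CD142 is detected by ELISA at 24 h. Endpoint values derive from bidirectional fitting, DMSO serving as baseline.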

[13] = read-out: Tumor necrosis factor (Homo sapiens) (UniProt P01375); assay: BSK_LPS_TNFa: BioMAP Diversity Plus: LPS Assay for Tumour Necrosis Factor alpha (TNFa) Biomarker Activity (AID 2283085); details: primary human HUVEC with PBMC; actives raise or lower the signal
Summary of the method: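 Primary human vascular co-culture of HUVEC and PBMC; TNFa ELISA 24 h after treatment, analysed as increase or decrease relative to DMSO control.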

[14] = read-out: Vascular cell adhesion molecule 1 (VCAM1), VCAM1 (gene 7412); assay: BSK_LPS_VCAM1: BioMAP Diversity Plus: LPS Assay for Vascular cell adhesion molecule 1 (VCAM1) Biomarker Activity (AID 2283086); details: primary human HUVEC with PBMC; actives raise or lower the signal
Summary of the method: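 Primary human vascular co-culture (umbilical vein endothelium plus PBMC) stimulated with LPS received chemical; 24 h later VCAM-1 was read by ELISA. Overt cytotoxicity was assessed by sulforhodamine B staining of parallel cultures at the same time point.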

CD40, CD40 (gene 958) [15] = assay: BSK_SAg_CD40: BioMAP Diversity Plus: SAg Assay for CD40 Biomarker Activity (AID 2283088); details: primary human HUVEC with PBMC; actives raise or lower the signal
Summary of the method: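 Fluorescence ELISA read-out of CD40 from umbilical vein endothelium plus peripheral blood mononuclear cells, sampled 24 h after dosing. Values come from bidirectional curve fitting with DMSO as baseline.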

CD69, CD69 (gene 969) = assay: BSK_SAg_CD69: BioMAP Diversity Plus: SAg Assay for CD69 Biomarker Activity (AID 2283089); details: primary human HUVEC with PBMC; actives raise or lower the signal;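 for AC50: cell surface CD69 protein quantified by ELISA with fluorescence detection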
Summary of the method: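 Values derive from bidirectional fitting relative to DMSO vehicle. Cells: umbilical vein endothelium plus peripheral blood mononuclear cells, treated 24 h before fluorescent ELISA for CD69.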

[16] = read-out: Monocyte Chemoattractant Protein-1 (MCP1), CCL2 (gene 6347); assay: BSK_SAg_MCP1: BioMAP Diversity Plus: SAg Assay for Monocyte Chemoattractant Protein-1 (MCP1) Biomarker Activity (AID 2283090); details: primary human HUVEC with PBMC; actives raise or lower the signal
Summary of the method: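 MCP-1 levels in the endothelial–PBMC SAg co-culture were quantified by ELISA at 24 h post-dosing; both increases and decreases versus DMSO scored. Cytotoxicity monitored by SRB total protein in parallel cultures.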

[17] = read-out: E-selectin (Homo sapiens) (UniProt P16581); assay: BSK_SAg_Eselectin: BioMAP Diversity Plus: SAg Assay for Eselectin Biomarker Activity (AID 2283091); details: primary human HUVEC with PBMC; actives raise or lower the signal
Summary of the method: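 Primary human endothelial cells and peripheral blood mononuclear cells were co-cultured and exposed to chemical for 24 hours. E-selectin levels were then quantified by ELISA, with bidirectional curve fitting normalised to DMSO controls.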

CD38, CD38 (gene 952) = assay: BSK_SAg_CD38: BioMAP Diversity Plus: SAg Assay for CD38 Biomarker Activity (AID 2283087); details: primary human HUVEC with PBMC; actives raise or lower the signal
Summary of the method: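 Fluorescence ELISA of cell-surface CD38 served as the read-out, with either increase or decrease fitted against DMSO controls. Cells were a human umbilical vein endothelium plus PBMC co-culture under SEB/TSST-1 stimulation, measured 24 h after dosing.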

[18] = BSK_LPS_PGE2: BioMAP Diversity Plus: LPS Assay for Prostaglandin E2 (PGE2) Biomarker Activity (AID 2283082); details: primary human HUVEC with PBMC; actives raise or lower the signal
Summary of the method: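 Endpoint derived from bidirectional curve fitting versus DMSO of ELISA-measured PGE2 in LPS-stimulated human primary vascular co-culture (HUVEC with PBMC) harvested at 24 h.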

Measured: AC50

Chain of E-selectin (Homo sapiens) (P16581 whole entry, looked up): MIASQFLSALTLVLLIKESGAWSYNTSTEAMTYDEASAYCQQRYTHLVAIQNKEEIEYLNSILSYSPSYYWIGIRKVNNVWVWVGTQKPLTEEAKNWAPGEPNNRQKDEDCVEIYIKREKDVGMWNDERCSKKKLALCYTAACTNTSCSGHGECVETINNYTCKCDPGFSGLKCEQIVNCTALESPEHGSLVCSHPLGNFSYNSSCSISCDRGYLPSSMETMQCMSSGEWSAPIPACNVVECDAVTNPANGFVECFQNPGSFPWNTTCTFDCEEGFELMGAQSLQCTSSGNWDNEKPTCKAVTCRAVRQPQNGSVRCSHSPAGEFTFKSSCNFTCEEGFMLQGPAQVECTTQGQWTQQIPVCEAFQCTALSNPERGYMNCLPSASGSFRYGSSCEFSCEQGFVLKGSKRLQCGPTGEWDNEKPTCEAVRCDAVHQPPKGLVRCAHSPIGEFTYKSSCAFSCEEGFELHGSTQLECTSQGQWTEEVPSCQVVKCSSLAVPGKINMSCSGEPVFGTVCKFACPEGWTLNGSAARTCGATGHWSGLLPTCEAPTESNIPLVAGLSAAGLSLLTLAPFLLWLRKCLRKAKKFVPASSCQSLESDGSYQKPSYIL
Chain of Tumor necrosis factor (Homo sapiens) (P01375 whole entry, looked up): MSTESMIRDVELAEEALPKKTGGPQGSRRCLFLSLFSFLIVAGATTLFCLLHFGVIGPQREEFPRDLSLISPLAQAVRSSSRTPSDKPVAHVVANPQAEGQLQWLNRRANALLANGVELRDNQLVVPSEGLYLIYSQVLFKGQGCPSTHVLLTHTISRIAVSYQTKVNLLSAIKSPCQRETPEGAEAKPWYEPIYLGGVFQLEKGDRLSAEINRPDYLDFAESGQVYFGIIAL

CCCCCC(C=O)=Cc1ccccc1
inactive: [7] | [12] | [13] | CD40, CD40 (gene 958) [15] | CD69, CD69 (gene 969) | [16] | [17]
active: [1] 30 µM | [2] 28.8 µM | [3] 34.5 µM | [4] 35.9 µM | CD40, CD40 (gene 958) [5] 33.3 µM | [6] 31.1 µM | [8] 32.8 µM | [9] 34.3 µM | [10] 32.9 µM | [11] 33.3 µM | [14] 30.4 µM

CC(C)(N=C=O)c1cccc(C(C)(C)N=C=O)c1
not listed: [13] | [17] | [18]
inactive: all other assays above

c1ccc(Oc2ccccc2)cc1
active: [1] 30.8 µM | [2] 30.7 µM | [3] 20 µM | [4] 20 µM
not listed: [13] | [17] | CD38, CD38 (gene 952)
inactive: all other assays above

CC(CN=Cc1ccccc1O)N=Cc1ccccc1O (configuration not stated)
inactive: [1] | [2] | [3] | [4] | CD40, CD40 (gene 958) [5] | [6] | [7] | [8] | [9] | [10] | [11] | [12] | [14] | CD38, CD38 (gene 952) | CD40, CD40 (gene 958) [15] | CD69, CD69 (gene 969) | [16]
active: [7] 0.151 µM

C=C(C)C(=O)OCC(CC)(COC(=O)C(=C)C)COC(=O)C(=C)C
active: [14] 19.7 µM | [17] 19.7 µM
not listed: [13] | CD38, CD38 (gene 952)
inactive: all other assays above

O=C1c2ccccc2C(=O)c2c(O)ccc(O)c21
active: [12] 3.52 µM | [13] 1.21 µM
not listed: [17] | CD38, CD38 (gene 952) | [18]
inactive: all other assays above

CC(=O)C1(C)CC2=C(CCCC2(C)C)CC1C (configuration not stated)
active: [1] 5.63 µM | [2] 10.3 µM | [3] 10.9 µM | [4] 11.6 µM | CD40, CD40 (gene 958) [5] 6.43 µM | [6] 9.47 µM | [7] 10.1 µM | [8] 13.3 µM | [9] 5.8 µM | [10] 10.9 µM | [11] 8.91 µM | [12] 10.1 µM | [14] 13 µM | CD38, CD38 (gene 952) 33 µM | CD40, CD40 (gene 958) [15] 15.2 µM | CD69, CD69 (gene 969) 24.5 µM | [16] 23.6 µM

CC1(C)C2=CCCC(C)(C)[C@]23CC[C@H]1C3
active: [1] 30.2 µM | [2] 20 µM
not listed: [13] | [17] | CD38, CD38 (gene 952) | [18]
inactive: all other assays above

C=C(C)[C@H]1CC=C(C)C(=O)C1
not listed: [13] | [17] | [18]
inactive: all other assays above

CCCCN(CCCC)C(=O)N(CCCC)CCCC
active: [1] 4.62 µM | [2] 4.75 µM | [3] 10.3 µM | [4] 7.68 µM | CD40, CD40 (gene 958) [5] 20 µM | [6] 20 µM | [8] 30.2 µM | [9] 20 µM | [10] 20 µM | [11] 20 µM | [12] 20 µM | [14] 24.7 µM | CD40, CD40 (gene 958) [15] 20 µM | CD69, CD69 (gene 969) 11.2 µM | [16] 20 µM
inactive: [7]

CN(C)C(=O)Nc1ccc(Oc2ccc(Cl)cc2)cc1
not listed: [13] | [17] | CD38, CD38 (gene 952) | [18]
inactive: all other assays above
